The values that follow come from PubChem BioAssay AID1845227 (National Center for Advancing Translational Sciences (NCATS), 2023).

Structures are written as SMILES. Records with an inconclusive call do not appear. Values without a mark were called inactive. Calls come from the whole dose curve; as a rule, active = well fitted inhibition curve with a large enough effect; inconclusive = small, poorly fitted or top-dose-only effect; inactive = no such curve, though single readings can be large or run the other way.

This assay concerns the target Luciferin 4-monooxygenase (Photinus pyralis) (UniProt P08659). Kind of assay: Confirmatory firefly luciferase (FLuc) qHTS assay for identification of artifact compounds.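 Note: 0% = DMSO and -100% = no enzyme control.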 The note with it: purified FLuc enzyme, luminescence, 5 min; series mostly up to 38.9 µM; activity change, negative = inhibition: at the top concentration. Put shortly: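 Compounds mixed 15 min with 10 uM luciferin/10 uM ATP, then 10 nM firefly luciferase added for 5 min at pH 7.6. Luminescence percent inhibition, scaled to no-enzyme and DMSO controls, fitted to Hill equation.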
A general note: qHTS replaces the single test concentration by a dilution series.
For the molecule `CCC(=O)N1CCCc2cc(S(=O)(=O)N3CCC(C(=O)Nc4ccccc4CC)CC3)ccc21`, the “activity change, negative = inhibition” value is 3.23%. For `CCc1ccc(NC(=O)CN2C(=O)C3(SCC(=O)N3c3ccc(F)c(F)c3)c3ccccc32)cc1` (stereo not drawn) the value was 6.32%; for `CCCS(=O)(=O)N1CC(=O)N(c2ccc(C)cc2C)C(C)(C(=O)NC2CCCCCC2)C1` (stereo not drawn), -5.65%. The result for `Cc1ccc(C)c(NC(=O)Cn2c(=O)n(-c3ccc(CC(=O)NCC4CCCO4)cc3)c(=O)c3ccccc32)c1` (stereo not drawn) reads -0.476%. Consider `C[C@H](CCC(=O)NCCS(=O)(=O)O)C1CC[C@H]2C3CC[C@@H]4C[C@H](O)CC[C@]4(C)C3C[C@H](O)[C@]12C` (stereo partly drawn), for which the “activity change, negative = inhibition” value was -6%. The result for `CCCCN(CCCNC(=O)c1cc(Nc2ccc(OC)c(OC)c2)nc2ccccc12)Cc1ccccc1` reads -7.28%; that for `CCc1cccc(NC(=O)C2CCC(CNS(=O)(=O)c3csc(C(N)=O)c3)CC2)c1` (stereo not drawn), -1.53%; that for `COc1cc(=O)n2c(c1C(=O)N(C)Cc1nccs1)CCN(Cc1cc(C)cc(C)c1)CC2`, 2.07%.

Turning to `COC(=O)CN1C(=O)[C@@H]2[C@H](C1=O)[C@@H]1CC(C(=O)OC)=C[C@@H](C(=O)OC)C3C1=C(C(=O)C31CCCCC1)[C@@H]2C` (stereo partly drawn), the “activity change, negative = inhibition” value was -1.19%.

On to `C=CCNc1nnc(-c2cccc3ccccc23)o1`, for which the “activity change, negative = inhibition” value is -0.572%. The result for `COc1ccc(C2Nc3ccccc3C(=O)N2Cc2ccccc2)cc1Oc1ccc(NC(C)=O)cc1` (stereo not drawn) reads 4.88%. Consider `CCOc1ccccc1NC(=O)CSc1nc2c(oc3ccccc32)c(=O)n1-c1ccc(F)cc1`, for which the “activity change, negative = inhibition” value is -1.76%. For `CNCc1nc(-c2ccc[nH]2)c2cc(Cl)ccc2n1` the value was -3.62%. For `Cc1ccc(NC(=O)c2ccc3[nH]c(C)cc(=O)c3c2)cc1` the value was 1.25%. For `Cc1cc(NC(=O)c2cccnc2)cc(-c2nc3cc(Cl)ccc3o2)c1O` the value was -1.99%; for `CCCOC(=O)c1ccc(NC(=O)C2CC(=O)N(c3ccc(C)cc3)C2)cc1` (stereo not drawn), -1.06%; for `Cc1ccc2oc(C(=O)Nc3ccc(S(=O)(=O)N(C)c4ccccc4)cc3)cc(=O)c2c1`, 1.46%. As for `O=C(COc1ccccc1C(=O)Nc1ccccc1)Nc1cccc([N+](=O)[O-])c1`, the “activity change, negative = inhibition” value is 4.06%. The result for `COc1ccc(-c2nnc3n2N=C(c2cc(OC)ccc2OC)CS3)c(OC)c1` reads 5.63%; that for `CCOC(=O)c1c(C)[nH]c(C)c1S(=O)(=O)N1CCC(C(=O)NCc2ccc(OC)cc2)CC1`, 3.5%; that for `CC(=O)Nc1oc(-c2cccc3ccccc23)nc1C#N`, 59.2%. The result for `Cc1ccc(-n2nnnc2CNC(=O)C(C)C)cc1C` reads 5.51%. Take `Cc1cccc(CSc2nc3cc(C(=O)NC4CCCC4)ccc3c(=O)n2Cc2ccccc2)c1`: the “activity change, negative = inhibition” value was 5.47%. For `O=C(Nc1ccc(Oc2ccccc2)cc1)Nc1nnc(-c2ccncc2)s1`, the “activity change, negative = inhibition” value was 0.508%.

For the molecule `COc1cccc(C2c3c(ncn(-c4cccc(C#N)c4)c3=N)Oc3ccc4ccccc4c32)c1` (stereo not drawn), the “activity change, negative = inhibition” value was -7.28%. Consider `COc1cccc(-c2nnc(Nc3nc4c(OC)cccc4s3)o2)c1`, for which the “activity change, negative = inhibition” value was -4.56%. The result for `CCOc1ccc2c(c1)C(C)=CC(C)(C)N2` reads -8.2%.

On to `CCCc1cc(=O)[nH]c(Nc2cc(C)ccc2OC)n1`, for which the “activity change, negative = inhibition” value was -0.205%. The result for `O=S(=O)(Nc1cccc2cccnc12)c1ccccc1` reads 13.1%; that for `Cc1ccc(Nc2c(-c3ccsc3)nc3cccc(C)n23)cc1`, -11.5%; that for `CNc1cccc(S(=O)(=O)N2CCCN(S(=O)(=O)c3ccc4c(c3)OCCO4)CC2)c1`, -3.42%. For `CC(CCc1ccccc1)NC(=O)Cn1c(=O)nc(-c2ccccc2F)c2cc(Cl)ccc21` (stereo not drawn), the “activity change, negative = inhibition” value is -4.2%.

Take `O=C1c2ccccc2C(=O)N1c1cccc2cnccc12`: the “activity change, negative = inhibition” value is 1.35%.
